From publication PMC7862700, “An all-to-all approach to the identification of sequence-specific readers for epigenetic DNA modifications on cytosine” come the findings set out here.

Common to all, as to assay: DAPPL (digital affinity profiling via proximity ligation, sequencing); 10 mM Tris-HCl pH 7.5, 50 mM NaCl, 1 mM DTT, 4% glycerol, room temperature, 30 min; GST-TFs on glutathione beads, 16-mer random dsDNA library, 0.1% formaldehyde crosslink after washing; high values mean tight binding
Details in all cases: protein: recombinant; tags: N-terminal GST; dsDNA, one strand shown

The target of one assay is T1, FLI1 (Homo sapiens, UniProt Q01543 1-452).
T1 sequence: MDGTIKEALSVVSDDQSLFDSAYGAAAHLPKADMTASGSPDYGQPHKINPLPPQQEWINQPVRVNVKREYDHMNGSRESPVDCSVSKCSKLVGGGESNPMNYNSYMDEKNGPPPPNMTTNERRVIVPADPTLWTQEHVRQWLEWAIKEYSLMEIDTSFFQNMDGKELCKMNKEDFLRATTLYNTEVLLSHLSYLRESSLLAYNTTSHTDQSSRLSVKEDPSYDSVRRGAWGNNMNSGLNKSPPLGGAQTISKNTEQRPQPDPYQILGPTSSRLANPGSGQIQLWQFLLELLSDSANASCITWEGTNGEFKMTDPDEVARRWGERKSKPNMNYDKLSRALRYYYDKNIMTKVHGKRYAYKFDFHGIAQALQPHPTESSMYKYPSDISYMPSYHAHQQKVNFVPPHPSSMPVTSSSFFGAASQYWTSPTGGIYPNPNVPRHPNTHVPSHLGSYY
In short, it runs like this:
(§1)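 After expression in yeast as GST fusions, human transcription factors were bound to glutathione beads, DNA-barcoded and mixed with a tag-only sample. The pools were incubated with 200 nmole of a 16-mer random double-stranded DNA library in Tris/NaCl/DTT/glycerol buffer (30 min, room temperature), washed and crosslinked with 0.1% formaldehyde. Proximity ligation with BsaI/T4 ligase ran for 1 h at 37 °C, before PCR amplification and sequencing on an Illumina NextSeq500. Binding signal is a hexamer's read frequency for a factor divided by its frequency for the tag-only sample.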

In another assay the target is T2, ELK1 (Homo sapiens, UniProt P19419 1-428).
T2 sequence: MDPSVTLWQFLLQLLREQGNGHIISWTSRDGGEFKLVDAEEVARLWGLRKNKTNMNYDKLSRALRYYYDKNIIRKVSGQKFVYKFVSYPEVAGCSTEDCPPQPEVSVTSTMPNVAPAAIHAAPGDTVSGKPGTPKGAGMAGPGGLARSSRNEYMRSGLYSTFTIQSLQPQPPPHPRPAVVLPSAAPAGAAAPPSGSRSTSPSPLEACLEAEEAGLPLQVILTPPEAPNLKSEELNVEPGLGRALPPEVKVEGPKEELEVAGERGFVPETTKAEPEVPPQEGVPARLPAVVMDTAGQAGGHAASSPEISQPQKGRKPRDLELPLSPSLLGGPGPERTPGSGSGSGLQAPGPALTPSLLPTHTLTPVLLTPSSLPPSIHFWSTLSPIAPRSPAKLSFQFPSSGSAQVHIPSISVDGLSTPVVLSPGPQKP
In short, it runs like this: as §1

The next assay addresses T3, GABPA (Homo sapiens, UniProt Q06546 1-454).
T3 sequence: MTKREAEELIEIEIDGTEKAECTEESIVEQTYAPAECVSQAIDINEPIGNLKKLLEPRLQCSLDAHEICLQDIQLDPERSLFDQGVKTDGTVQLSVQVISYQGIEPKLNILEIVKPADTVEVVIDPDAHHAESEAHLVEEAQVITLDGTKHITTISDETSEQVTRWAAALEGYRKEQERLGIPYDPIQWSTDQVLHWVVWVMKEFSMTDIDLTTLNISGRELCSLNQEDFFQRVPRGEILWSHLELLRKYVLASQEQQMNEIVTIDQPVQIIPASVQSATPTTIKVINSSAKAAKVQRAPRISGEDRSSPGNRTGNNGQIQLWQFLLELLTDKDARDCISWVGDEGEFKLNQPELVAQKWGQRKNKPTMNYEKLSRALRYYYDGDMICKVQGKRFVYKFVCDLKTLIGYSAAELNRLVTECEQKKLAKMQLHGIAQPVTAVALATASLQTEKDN
The gist of the method:
as §1

The target in a further assay is T4, ERG (Homo sapiens, UniProt P11308 1-479).
T4 sequence: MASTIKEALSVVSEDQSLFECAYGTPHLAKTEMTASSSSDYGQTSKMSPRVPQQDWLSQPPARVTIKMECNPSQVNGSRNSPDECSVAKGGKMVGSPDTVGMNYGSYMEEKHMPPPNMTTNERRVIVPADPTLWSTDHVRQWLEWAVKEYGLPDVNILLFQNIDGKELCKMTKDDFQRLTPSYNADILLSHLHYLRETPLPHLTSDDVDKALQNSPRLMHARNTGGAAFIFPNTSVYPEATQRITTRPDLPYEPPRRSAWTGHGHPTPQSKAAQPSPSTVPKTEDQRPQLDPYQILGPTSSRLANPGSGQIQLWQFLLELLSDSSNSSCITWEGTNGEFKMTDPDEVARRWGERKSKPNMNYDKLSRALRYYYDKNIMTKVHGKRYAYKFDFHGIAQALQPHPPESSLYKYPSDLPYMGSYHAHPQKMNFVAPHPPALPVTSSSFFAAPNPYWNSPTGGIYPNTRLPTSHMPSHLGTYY
In short, it runs like this: as §1

For the next assay, the target named is ELF1 (Homo sapiens, UniProt P32519 1-619). The gist of the method: as §1
ELF1, sequence (P32519 whole entry): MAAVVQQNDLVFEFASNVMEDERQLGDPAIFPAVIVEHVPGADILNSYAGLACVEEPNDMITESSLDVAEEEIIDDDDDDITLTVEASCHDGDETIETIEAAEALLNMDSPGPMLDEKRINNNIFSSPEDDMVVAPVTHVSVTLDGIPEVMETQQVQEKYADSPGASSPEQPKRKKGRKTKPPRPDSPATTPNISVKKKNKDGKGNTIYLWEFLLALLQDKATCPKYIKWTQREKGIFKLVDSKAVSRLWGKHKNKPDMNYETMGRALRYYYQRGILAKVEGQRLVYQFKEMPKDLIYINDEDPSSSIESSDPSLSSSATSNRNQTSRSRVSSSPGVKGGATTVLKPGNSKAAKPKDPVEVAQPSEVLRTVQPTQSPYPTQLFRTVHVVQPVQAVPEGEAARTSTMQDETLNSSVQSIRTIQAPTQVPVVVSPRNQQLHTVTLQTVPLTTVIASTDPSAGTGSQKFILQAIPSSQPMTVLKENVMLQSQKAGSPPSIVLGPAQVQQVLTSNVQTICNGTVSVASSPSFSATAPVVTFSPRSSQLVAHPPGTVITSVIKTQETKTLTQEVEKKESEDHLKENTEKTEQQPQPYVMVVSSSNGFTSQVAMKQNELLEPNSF
The target in the next assay is T5, EHF (Homo sapiens, UniProt Q9NZC4 1-300).
T5 sequence: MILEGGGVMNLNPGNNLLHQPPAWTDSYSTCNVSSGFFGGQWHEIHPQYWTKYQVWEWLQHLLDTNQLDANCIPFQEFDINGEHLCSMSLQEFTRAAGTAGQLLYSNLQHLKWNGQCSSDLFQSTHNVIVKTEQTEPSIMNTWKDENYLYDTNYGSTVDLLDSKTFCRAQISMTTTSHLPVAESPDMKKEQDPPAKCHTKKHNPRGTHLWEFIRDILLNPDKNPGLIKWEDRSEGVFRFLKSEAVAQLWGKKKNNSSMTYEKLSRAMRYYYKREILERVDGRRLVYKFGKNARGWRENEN
The gist of the method: as §1

Another assay concerns the target SPI1 (Homo sapiens, UniProt P17947 1-270). In short, it runs like this: as §1
The target in the next assay is SPIB (Homo sapiens, UniProt Q01892 1-262). The gist of the method:
as §1

The next assay has as its target T6, ELK3 (Homo sapiens, UniProt P41970 1-407).
T6 sequence: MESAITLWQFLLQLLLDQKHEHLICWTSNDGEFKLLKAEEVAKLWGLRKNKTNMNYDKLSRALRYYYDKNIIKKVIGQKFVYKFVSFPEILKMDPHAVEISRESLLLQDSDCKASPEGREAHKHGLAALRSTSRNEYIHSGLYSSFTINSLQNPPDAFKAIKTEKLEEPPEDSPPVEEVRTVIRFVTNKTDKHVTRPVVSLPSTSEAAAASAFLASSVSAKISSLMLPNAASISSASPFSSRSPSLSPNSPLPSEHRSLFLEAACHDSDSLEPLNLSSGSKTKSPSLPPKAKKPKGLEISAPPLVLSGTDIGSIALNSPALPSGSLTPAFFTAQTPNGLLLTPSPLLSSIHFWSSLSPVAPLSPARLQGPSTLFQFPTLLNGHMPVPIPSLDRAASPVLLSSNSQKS
The gist of the method: as §1

SPIB, sequence (Q01892 whole entry): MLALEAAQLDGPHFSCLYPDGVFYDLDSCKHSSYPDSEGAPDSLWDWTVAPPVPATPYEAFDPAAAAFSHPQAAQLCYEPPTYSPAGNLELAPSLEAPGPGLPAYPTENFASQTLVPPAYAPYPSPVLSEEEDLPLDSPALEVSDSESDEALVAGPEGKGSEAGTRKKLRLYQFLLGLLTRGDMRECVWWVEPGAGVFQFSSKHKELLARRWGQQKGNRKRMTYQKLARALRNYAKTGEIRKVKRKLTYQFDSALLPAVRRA

Regarding TATATC, the binding signal was 1.6 fold enrichment (6-mer frequency, TF over GST control) with FLI1; 1.62 fold enrichment (6-mer frequency, TF over GST control) in the assay with ELK1; 1.55 fold enrichment (6-mer frequency, TF over GST control) with GABPA; 1.48 fold enrichment (6-mer frequency, TF over GST control) in the assay with ERG; 1.58 fold enrichment (6-mer frequency, TF over GST control) with ELF1; 1.59 fold enrichment (6-mer frequency, TF over GST control) with EHF. Further, the binding signal is 1.54 fold enrichment (6-mer frequency, TF over GST control) in the assay with SPI1; 1.67 fold enrichment (6-mer frequency, TF over GST control) with SPIB; 1.42 fold enrichment (6-mer frequency, TF over GST control) with ELK3.

In the case of AAATCC, the binding signal in the assay with FLI1 was 1.54 fold enrichment (6-mer frequency, TF over GST control); in the assay with ELK1, 1.66 fold enrichment (6-mer frequency, TF over GST control); in the assay with GABPA it was 1.5 fold enrichment (6-mer frequency, TF over GST control); in the assay with ERG, 1.81 fold enrichment (6-mer frequency, TF over GST control); with ELF1, 1.59 fold enrichment (6-mer frequency, TF over GST control); with EHF, 1.58 fold enrichment (6-mer frequency, TF over GST control). For the same sequence, the binding signal with SPI1 is 1.5 fold enrichment (6-mer frequency, TF over GST control); with SPIB, 1.65 fold enrichment (6-mer frequency, TF over GST control); with ELK3, 1.53 fold enrichment (6-mer frequency, TF over GST control).

With CTCTCA, the binding signal with FLI1 is 1.49 fold enrichment (6-mer frequency, TF over GST control); with ELK1 it was 1.47 fold enrichment (6-mer frequency, TF over GST control); with GABPA, 1.52 fold enrichment (6-mer frequency, TF over GST control); with ERG, 1.36 fold enrichment (6-mer frequency, TF over GST control); with ELF1 it was 1.38 fold enrichment (6-mer frequency, TF over GST control); with EHF, 1.36 fold enrichment (6-mer frequency, TF over GST control). Moreover, the binding signal was 1.38 fold enrichment (6-mer frequency, TF over GST control) with SPI1; 1.44 fold enrichment (6-mer frequency, TF over GST control) with SPIB; 1.57 fold enrichment (6-mer frequency, TF over GST control) in the assay with ELK3.

As for TTATAT, the binding signal was 1.26 fold enrichment (6-mer frequency, TF over GST control) with FLI1; 1.42 fold enrichment (6-mer frequency, TF over GST control) with ELK1; 1.39 fold enrichment (6-mer frequency, TF over GST control) with GABPA; 1.4 fold enrichment (6-mer frequency, TF over GST control) with ERG; 1.34 fold enrichment (6-mer frequency, TF over GST control) in the assay with ELF1; 1.41 fold enrichment (6-mer frequency, TF over GST control) in the assay with EHF. Besides, the binding signal in the assay with SPI1 is 1.32 fold enrichment (6-mer frequency, TF over GST control); with SPIB, 1.51 fold enrichment (6-mer frequency, TF over GST control); in the assay with ELK3 it was 1.18 fold enrichment (6-mer frequency, TF over GST control).

With TTCGTC, the binding signal with FLI1 is 1.36 fold enrichment (6-mer frequency, TF over GST control); in the assay with ELK1, 1.33 fold enrichment (6-mer frequency, TF over GST control); with GABPA it was 1.33 fold enrichment (6-mer frequency, TF over GST control); with ERG it was 1.23 fold enrichment (6-mer frequency, TF over GST control); with ELF1 it was 1.32 fold enrichment (6-mer frequency, TF over GST control); with EHF, 1.27 fold enrichment (6-mer frequency, TF over GST control). Further, the binding signal with SPI1 was 1.29 fold enrichment (6-mer frequency, TF over GST control); with SPIB, 1.27 fold enrichment (6-mer frequency, TF over GST control); in the assay with ELK3, 1.22 fold enrichment (6-mer frequency, TF over GST control).

For AATAAA, the binding signal in the assay with FLI1 was 1.2 fold enrichment (6-mer frequency, TF over GST control); with ELK1, 1.2 fold enrichment (6-mer frequency, TF over GST control); in the assay with GABPA it was 1.27 fold enrichment (6-mer frequency, TF over GST control); with ERG, 1.21 fold enrichment (6-mer frequency, TF over GST control); with ELF1 it was 1.27 fold enrichment (6-mer frequency, TF over GST control); with EHF, 1.25 fold enrichment (6-mer frequency, TF over GST control). In addition, the binding signal was 1.32 fold enrichment (6-mer frequency, TF over GST control) with SPI1; 1.26 fold enrichment (6-mer frequency, TF over GST control) in the assay with SPIB; 1.27 fold enrichment (6-mer frequency, TF over GST control) with ELK3.

For ACTCTT, the binding signal was 1.17 fold enrichment (6-mer frequency, TF over GST control) in the assay with FLI1; 1.24 fold enrichment (6-mer frequency, TF over GST control) in the assay with ELK1; 1.22 fold enrichment (6-mer frequency, TF over GST control) with GABPA; 1.24 fold enrichment (6-mer frequency, TF over GST control) in the assay with ERG; 1.25 fold enrichment (6-mer frequency, TF over GST control) with ELF1; 1.2 fold enrichment (6-mer frequency, TF over GST control) in the assay with EHF. Also, the binding signal was 1.19 fold enrichment (6-mer frequency, TF over GST control) with SPI1; 1.25 fold enrichment (6-mer frequency, TF over GST control) with SPIB; 1.47 fold enrichment (6-mer frequency, TF over GST control) with ELK3.
